# Source: PubChem BioAssay AID731 (The Scripps Research Institute Molecular Screening Center, 2007)
# Screen size: about 200,000 compounds; about 520 (0.26%) were called active. No stated cut-off is given here; in the data, active means activation above about 23%; inactive means the rest. Only a selection was taken, and actives are over-represented in it overall.
# Molecular target: Peroxisome proliferator-activated receptor gamma (Homo sapiens) (UniProt P37231)
# Assay: PPARgamma agonists recruiting SRC-3 coactivator, primary screen, biochemical (AID 731);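 further: 0% = DMSO and 100% = reference agonist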
# Conditions: biochemical PPARgamma/SRC-3 coactivator recruitment assay; at 8 µM; stronger effect = higher value
# Peroxisome proliferator-activated receptor gamma (Homo sapiens), sequence (P37231 whole entry, looked up): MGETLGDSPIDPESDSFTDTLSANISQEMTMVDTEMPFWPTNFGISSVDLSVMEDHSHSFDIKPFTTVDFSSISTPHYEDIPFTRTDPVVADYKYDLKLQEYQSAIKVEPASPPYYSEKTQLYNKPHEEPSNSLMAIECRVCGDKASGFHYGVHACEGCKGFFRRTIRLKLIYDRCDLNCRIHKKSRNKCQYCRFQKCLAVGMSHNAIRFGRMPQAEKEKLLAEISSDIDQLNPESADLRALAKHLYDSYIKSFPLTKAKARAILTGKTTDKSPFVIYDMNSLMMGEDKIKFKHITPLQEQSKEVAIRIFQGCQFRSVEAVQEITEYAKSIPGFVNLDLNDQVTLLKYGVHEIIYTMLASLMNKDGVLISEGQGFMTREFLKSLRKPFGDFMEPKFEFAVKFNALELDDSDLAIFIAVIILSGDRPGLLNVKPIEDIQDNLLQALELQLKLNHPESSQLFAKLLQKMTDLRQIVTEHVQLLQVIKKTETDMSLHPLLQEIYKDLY
row,Structure (SMILES),activation
1,CCCCCCN=C(CC)c1c(O)n(CCCC)c(=O)[nH]c1=O,-4.72% (inactive)
2,CC[N+](CC)(CC)CCCCCCCCCC[N+](CC)(CC)CC,-1.93% (inactive)
3,CCN(CC)c1ccc([N+](=O)[O-])c2cccnc12,4.74% (inactive)
4,CSC1=NP(=S)(SC)N(C)c2nc3n(c21)CCC3 (stereo not given),102% (active)
5,CCNc1nc2[nH]c(=O)c3c(c2s1)OC(N)=C(C#N)C3c1cccs1 (stereo not given),-2.75% (inactive)
